System: RXRa DBDmut IVT, anti-RXR (DBD mutation: RXRa K156A/R161A, NR concentration 90 nM)
Assay: PBM binding z-score (relative to random genomic background probes); higher = stronger binding; sequences stand for … in GC…GCGATTGACAGCGTAGAATGAAGG
Outline: (§1)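 Each nuclear receptor dimer, without ligand, was incubated for 1 h on custom Agilent 4×180K protein-binding microarrays. Binding was detected with antibodies against each partner (one per run), and scanned fluorescence was regression-normalized. The binding z-scores are referenced to random human genomic background probes.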

Compared with ATATGTAGGTTAGATCCGGGTCATTCAGGCTATG, AGTCAAAGTTCACTAGGTAACGTCAGATTCAGCT is higher in PBM binding z-score: 0.691 for the first, 4.32 for the second.

Going from CATACAGGGTCAGCTAGGCCATAGTAGGGACGGC to ATCTCTAGGTAAAACTCAGTTCAGTGAAGAACGC, the PBM binding z-score falls from 1.7 to 0.726.

Going from ATCTCTAGGGAAAGTTCAGTGAAAGATCGATAGA to GATACAGAGTCAAGGCCAGAGTACGCGTATTGAT, the PBM binding z-score falls from 1.12 to -0.102.

Compared with GGAACGAGGGCATAGTTGATAGCATCTGTCGACG, TAGCCTAGGTCATTCAGGGGCCCGTATAGAAAGC is lower in PBM binding z-score: 2.25 for the first, 1.39 for the second.

First: CCTCGGAGGACAGAAGGTCAGAGCGGTCCGCTTT
Second: CCTAGTTGGTCAGGACGTCACACACCGGATATGA
The PBM binding z-score of the first is lower: 0.0416 for the first, 0.386 for the second.

Compared with CCTCGGAGGACAGAAGGTCAGAGATGTCCGCTTT, CGTCCAAGGTCTGAGAGGTCAGTGAATGCCGAGT is higher in PBM binding z-score: -0.0318 for the first, 0.83 for the second.

Going from ATCTCTAGGTACAAGTTCAGTGAATCCCGAGGAT to GCAGAAAGGTGAAACGCAGGTAACTCAGGGTGGC, the PBM binding z-score falls from 1.93 to 0.00146.

First: GCTAGCAAGCCATTTGGGTCACTCAATGACGGGC
Second: CGAACTAGGTCATTGACAGGACAGGGAATAGTAA
The PBM binding z-score of the first is lower: -0.364 for the first, 2.18 for the second.

Going from ACAGGCAGGTGAGTGAAGGTAACTCAGCTGGACG to CAAACTAGGTTAAGAGGTCAAAGTCCGCTTCCCG, the PBM binding z-score rises from -0.851 to 2.2.

Compared with TCGAGTAGGTTACCAATGGGGCATCCAGCTTTCT, TACCCTAGGTCATGCGGGCCAGTATAGTGTCGGC is higher in PBM binding z-score: -0.00896 for the first, 0.8 for the second.

Compared with CTCGAACGGTCGTGCTCAGGTGAGTATACCAAAC, TATACAGAGTCAAAGGCCAGAGTACGAATGTCGA is lower in PBM binding z-score: 0.177 for the first, -0.862 for the second.

First: TCTTGTAGATCAGCAGGGTAAGAAAGCTGGCCAA
Second: ACTATTGGTTGACTTAGGGCAACCGATACGACGC
The PBM binding z-score of the first is higher: 0.581 for the first, 0.419 for the second.

Compared with CGTCCAAGGTCAGAGAGGTCAGTGATTGCCGAGT, CCTACTGGGCCAAAAAGGTCACTGATGCCGATAA is lower in PBM binding z-score: 3.31 for the first, 0.0179 for the second.

Going from CCTCGGAGGACAACACGAGGTCAGAGCTGCCAGA to CGAACGAGGGCTTGAGTTGATAGCAAATGCCGAT, the PBM binding z-score falls from 0.871 to 0.344.

Compared with AGTCAAGGTTCAGGACGAGGTAACGTAAAGCACG, CGAACTAGGTCAGAACAGGACAGGGAAGGATGAT is lower in PBM binding z-score: 2.61 for the first, 0.62 for the second.

First: CCTACTGGGCCACGAAAGGACATTGATTCAGTGA
Second: AGAACGCGGGCAATGAGTTGATAGCACGGGTGGC
The PBM binding z-score of the first is higher: -0.0534 for the first, -0.0914 for the second.

Compared with CCTCGGAGGATAACAGGAGGTCAGAGCTGCCAGA, ATATGTAGGTTACACCCGGGTCATTCAGGCTATG is higher in PBM binding z-score: -0.476 for the first, 0.528 for the second.

First: AGAATGAGGGTATACGTAGATCAGGGAAGAAAGT
Second: CCTACTTGGCCAAAGGTCATTGATTCCAATGCTC
The PBM binding z-score of the first is lower: 0.799 for the first, 2.06 for the second.

Going from ACTCGGAGGACACAGGTCAGAGCTACGCCAGTGA to AGAATGAGGTTATTCGTAGATCAGGGAAGAAAGT, the PBM binding z-score rises from 0.823 to 2.5.

Going from TAGCCTAGGTCAGATCGGGACAGTATACGCTATA to CGAACTAGGTCAGAACAGGGCAGTGAAGGATGAT, the PBM binding z-score rises from -0.412 to 0.463.

System: RXRa homodimer (NR concentration 180 nM)
Assay: as above
Outline: as §1

Compared with ATATGTAGGTTAGATCCGGGTCATTCAGGCTATG, AGTCAAAGTTCACTAGGTAACGTCAGATTCAGCT is higher in PBM binding z-score: 2.65 for the first, 4.31 for the second.

First: CATACAGGGTCAGCTAGGCCATAGTAGGGACGGC
Second: ATCTCTAGGTAAAACTCAGTTCAGTGAAGAACGC
The PBM binding z-score of the first is higher: 4.53 for the first, 0.153 for the second.

Going from ATCTCTAGGGAAAGTTCAGTGAAAGATCGATAGA to GATACAGAGTCAAGGCCAGAGTACGCGTATTGAT, the PBM binding z-score falls from 1.21 to 0.116.

First: GGAACGAGGGCATAGTTGATAGCATCTGTCGACG
Second: TAGCCTAGGTCATTCAGGGGCCCGTATAGAAAGC
The PBM binding z-score of the first is lower: 1.02 for the first, 2.77 for the second.

First: CCTCGGAGGACAGAAGGTCAGAGCGGTCCGCTTT
Second: CCTAGTTGGTCAGGACGTCACACACCGGATATGA
The PBM binding z-score of the first is higher: 1.82 for the first, 0.296 for the second.

First: CCTCGGAGGACAGAAGGTCAGAGATGTCCGCTTT
Second: CGTCCAAGGTCTGAGAGGTCAGTGAATGCCGAGT
The PBM binding z-score of the first is lower: 1.74 for the first, 2.29 for the second.

Going from ATCTCTAGGTACAAGTTCAGTGAATCCCGAGGAT to GCAGAAAGGTGAAACGCAGGTAACTCAGGGTGGC, the PBM binding z-score rises from 0.729 to 2.31.

Compared with GCTAGCAAGCCATTTGGGTCACTCAATGACGGGC, CGAACTAGGTCATTGACAGGACAGGGAATAGTAA is higher in PBM binding z-score: 0.56 for the first, 2.59 for the second.

Going from ACAGGCAGGTGAGTGAAGGTAACTCAGCTGGACG to CAAACTAGGTTAAGAGGTCAAAGTCCGCTTCCCG, the PBM binding z-score rises from 0.135 to 6.79.

Going from TCGAGTAGGTTACCAATGGGGCATCCAGCTTTCT to TACCCTAGGTCATGCGGGCCAGTATAGTGTCGGC, the PBM binding z-score rises from 0.647 to 3.33.

First: CTCGAACGGTCGTGCTCAGGTGAGTATACCAAAC
Second: TATACAGAGTCAAAGGCCAGAGTACGAATGTCGA
The PBM binding z-score of the first is lower: -0.088 for the first, 1.03 for the second.

Going from TCTTGTAGATCAGCAGGGTAAGAAAGCTGGCCAA to ACTATTGGTTGACTTAGGGCAACCGATACGACGC, the PBM binding z-score rises from -0.0542 to 0.479.

Compared with CGTCCAAGGTCAGAGAGGTCAGTGATTGCCGAGT, CCTACTGGGCCAAAAAGGTCACTGATGCCGATAA is lower in PBM binding z-score: 5.33 for the first, 4.83 for the second.

Compared with CCTCGGAGGACAACACGAGGTCAGAGCTGCCAGA, CGAACGAGGGCTTGAGTTGATAGCAAATGCCGAT is lower in PBM binding z-score: 2.23 for the first, -0.152 for the second.

First: AGTCAAGGTTCAGGACGAGGTAACGTAAAGCACG
Second: CGAACTAGGTCAGAACAGGACAGGGAAGGATGAT
The PBM binding z-score of the first is higher: 2.19 for the first, 1.26 for the second.

Going from CCTACTGGGCCACGAAAGGACATTGATTCAGTGA to AGAACGCGGGCAATGAGTTGATAGCACGGGTGGC, the PBM binding z-score rises from -0.0708 to 0.299.

Going from CCTCGGAGGATAACAGGAGGTCAGAGCTGCCAGA to ATATGTAGGTTACACCCGGGTCATTCAGGCTATG, the PBM binding z-score rises from 1.73 to 3.23.

First: AGAATGAGGGTATACGTAGATCAGGGAAGAAAGT
Second: CCTACTTGGCCAAAGGTCATTGATTCCAATGCTC
The PBM binding z-score of the first is lower: 0.262 for the first, 6.05 for the second.

Going from ACTCGGAGGACACAGGTCAGAGCTACGCCAGTGA to AGAATGAGGTTATTCGTAGATCAGGGAAGAAAGT, the PBM binding z-score rises from 2.09 to 2.29.

Going from TAGCCTAGGTCAGATCGGGACAGTATACGCTATA to CGAACTAGGTCAGAACAGGGCAGTGAAGGATGAT, the PBM binding z-score falls from 1.76 to 1.28.
